Active and inactive are the calls of the source. The calls were made as follows: active = hit-call score of the fitted dose curve at least 0.9, where 1 is the maximum; inactive = score below 0.9.
Assays:
Details in all cases: mRNA level, 48 h; actives raise or lower the signal
[1] = read-out: Cytochrome P450 7A1 (Homo sapiens) (UniProt P22680); assay: LTEA_HepaRG_CYP7A1: Life Technologies and Expression Analysis (LTEA) Assay for Cytochrome P450 7A1 (CYP7A1) using HepaRG (AID 2283496)
How it was run: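 HepaRG cells plated 48 h, then switched to serum-free induction medium and exposed in duplicate for 48 h to 8-point half-log series from 100 uM in 0.5% DMSO. CYP7A1 mRNA by qRT-PCR (TaqMan), normalized to ACTB/GAPDH/POLR2A; bidirectional fit versus DMSO.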

[2] = read-out: Glutamate-cysteine ligase catalytic (GCLC), GCLC (gene 2729); assay: LTEA_HepaRG_GCLC: Life Technologies and Expression Analysis (LTEA) Assay for Glutamate-cysteine ligase catalytic (GCLC) using HepaRG (AID 2283498)
How it was run: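 Differentiated human HepaRG cells, plated 48 h then switched to serum-free induction medium, were exposed in duplicate for 48 h to 8 half-log concentrations topping at 100 uM in 0.5% DMSO. GCLC mRNA was quantified by qRT-PCR against ACTB, GAPDH and POLR2A.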

[3] = read-out: growth arrest and DNA damage 45 (GADD45G), GADD45G (gene 10912); assay: LTEA_HepaRG_GADD45G: Life Technologies and Expression Analysis (LTEA) Assay for growth arrest and DNA damage 45 (GADD45G) using HepaRG (AID 2283499)
How it was run: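 HepaRG, 48 h exposure, top 100 uM, half-log 8-point series, 0.5% DMSO vehicle, duplicates. Readout: GADD45G transcript by qRT-PCR (Fluidigm array), housekeeping-normalised (ACTB/GAPDH/POLR2A). Bidirectional curve fit vs DMSO baseline.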

[4] = read-out: Glutamate-cysteine ligase regulatory (GCLM), GCLM (gene 2730); assay: LTEA_HepaRG_GCLM: Life Technologies and Expression Analysis (LTEA) Assay for Glutamate-cysteine ligase regulatory (GCLM) using HepaRG (AID 2283500)
How it was run: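 Cells were plated, cultured 48 h, switched to serum-free induction medium, then dosed in duplicate for 48 h at eight half-log concentrations up to 100 uM. RNA was then profiled by qRT-PCR; gain or loss versus DMSO was fitted.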

[5] = read-out: Glutathione S-transferase M3 (GSTM3), GSTM3 (gene 2947); assay: LTEA_HepaRG_GSTM3: Life Technologies and Expression Analysis (LTEA) Assay for Glutathione S-transferase M3 (GSTM3) using HepaRG (AID 2283501)
How it was run: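 qRT-PCR read-out of GSTM3 transcript, normalized to three housekeeping genes, from human HepaRG cells after 48 h chemical exposure. Eight-point half-log series, top 100 uM, 0.5% DMSO vehicle; gain or loss fitted relative to DMSO baseline.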

[6] = read-out: Hypoxia-inducible factor 1-alpha (Homo sapiens) (UniProt Q16665); assay: LTEA_HepaRG_HIF1A: Life Technologies and Expression Analysis (LTEA) Assay for Hypoxia-inducible factor 1 (HIF1A) Trancription factor using HepaRG (AID 2283503)
How it was run: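 Differentiated HepaRG cells in serum-free induction medium exposed 48 h, in duplicate, to 8-point half-log series from 100 uM in 0.5% DMSO. HIF1A mRNA measured by TaqMan qRT-PCR, normalized to ACTB/GAPDH/POLR2A, fitted bidirectionally versus DMSO.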

[7] = read-out: 3-Hydroxy-3-Methylglutaryl-CoA Synthase 2 (HMGCS2), HMGCS2 (gene 3158); assay: LTEA_HepaRG_HMGCS2: Life Technologies and Expression Analysis (LTEA) Assay for 3-Hydroxy-3-Methylglutaryl-CoA Synthase 2 (HMGCS2) using HepaRG (AID 2283504)
How it was run: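 qRT-PCR read-out of HMGCS2 transcript, normalised to three housekeeping genes, in HepaRG cells after 48 h chemical exposure. Eight-point curves from 100 uM, half-log dilutions, 0.5% DMSO vehicle; gain or loss fitted relative to DMSO baseline.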

HGF (gene 3082) = assay: LTEA_HepaRG_HGF: Life Technologies and Expression Analysis (LTEA) Assay for Hepatocyte Growth Facto (HGF) using HepaRG (AID 2283505)
How it was run: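 HepaRG, 48 h dosing, 8-pt half-log series from 100 uM in 0.5% DMSO, duplicates. Readout: TaqMan qRT-PCR of HGF mRNA, housekeeping-normalized; bidirectional curve fit vs DMSO baseline.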

[8] = read-out: Insulin Like Growth Factor 1 (IGF1), IGF1 (gene 3479); assay: LTEA_HepaRG_IGF1: Life Technologies and Expression Analysis (LTEA) Assay for Insulin Like Growth Factor 1 (IGF1) using HepaRG (AID 2283506)
How it was run: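 HepaRG, plated 48 h, then switched to serum-free induction media; test chemical 8-pt half-log from 100 uM (0.5% DMSO), duplicate, 48 h. Lysis in RLT, TaqMan qRT-PCR, norm. ACTB/GAPDH/POLR2A. Bidirectional fit vs DMSO.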

[9] = read-out: Intercellular Adhesion Molecule 1 (ICAM1), ICAM1 (gene 3383); assay: LTEA_HepaRG_ICAM1: Life Technologies and Expression Analysis (LTEA) Assay for Intercellular Adhesion Molecule 1 (ICAM1) using HepaRG (AID 2283507)
How it was run: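 HepaRG, 48 h exposure, 8-pt half-log series from 100 uM, 0.5% DMSO vehicle, duplicates. Readout: TaqMan qRT-PCR mRNA, housekeeping-normalized (ACTB/GAPDH/POLR2A). Bidirectional curve fit vs DMSO baseline.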

[10] = read-out: Insulin-like growth factor-binding protein 1 (IGFBP1), IGFBP1 (gene 3484); assay: LTEA_HepaRG_IGFBP1: Life Technologies and Expression Analysis (LTEA) Assay for Insulin-like growth factor-binding protein 1 (IGFBP1) using HepaRG (AID 2283508)
How it was run: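 qRT-PCR mRNA read-out (TaqMan, Fluidigm array), normalised to three housekeeping genes; HepaRG cells, 48 h exposure, 8-pt half-log series from 100 uM, 0.5% DMSO vehicle; bidirectional curve fit vs DMSO baseline.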

[11] = read-out: Interleukin 6 (IL6), IL6 (gene 3569); assay: LTEA_HepaRG_IL6: Life Technologies and Expression Analysis (LTEA) Assay for Interleukin 6 (IL6) using HepaRG (AID 2283509)
How it was run: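 Differentiated human HepaRG cells, plated 48 h then switched to serum-free induction medium, were exposed in duplicate for 48 h to eight half-log concentrations up to 100 uM in 0.5% DMSO. IL6 mRNA measured by qRT-PCR, normalized to ACTB/GAPDH/POLR2A.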

[12] = read-out: Interleukin 6 Receptor (IL6R), IL6R (gene 3570); assay: LTEA_HepaRG_IL6R: Life Technologies and Expression Analysis (LTEA) Assay for Interleukin 6 Receptor (IL6R) using HepaRG (AID 2283510)
How it was run: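 Readout is IL6R transcript level by TaqMan qRT-PCR, normalized to three housekeeping genes and fitted bidirectionally against 0.5% DMSO controls. Human HepaRG cells received chemicals for 48 h in serum-free induction medium, highest concentration 100 uM.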

[13] = read-out: Potassium channel subfamily K member 1 (KCNK1), KCNK1 (gene 3775); assay: LTEA_HepaRG_KCNK1: Life Technologies and Expression Analysis (LTEA) Assay for Potassium channel subfamily K member 1 (KCNK1) using HepaRG (AID 2283511)
How it was run: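 Differentiated human HepaRG cells in serum-free induction medium were exposed in duplicate for 48 h to 8 half-log concentrations up to 100 uM in 0.5% DMSO. KCNK1 mRNA was measured by TaqMan qRT-PCR, normalized to ACTB, GAPDH and POLR2A, and fitted bidirectionally versus DMSO.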

[14] = read-out: Keratin 19 (KRT19), KRT19 (gene 3880); assay: LTEA_HepaRG_KRT19: Life Technologies and Expression Analysis (LTEA) Assay for Keratin 19 (KRT19) using HepaRG (AID 2283512)
How it was run: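 HepaRG, 48 h chemical exposure, 8-pt half-log CRC from 100 uM, 0.5% DMSO vehicle, duplicates. Readout: TaqMan qRT-PCR of KRT19 mRNA, housekeeping-normalized (ACTB/GAPDH/POLR2A). Bidirectional fit vs DMSO baseline.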

[15] = read-out: JUN Transcription Factor, JUN (gene 3725); assay: LTEA_HepaRG_JUN: Life Technologies and Expression Analysis (LTEA) Assay for JUN Transcription Factor using HepaRG (AID 2283513)
How it was run: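 Cells plated 48 h, medium switched to serum-free induction medium, then dosed 48 h (100 uM top, half-log dilutions, 0.5% DMSO). RNA isolated; JUN measured by qRT-PCR against three housekeeping genes; gain or loss fitted relative to DMSO.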

[16] = read-out: Lipase C (LIPC), LIPC (gene 3990); assay: LTEA_HepaRG_LIPC: Life Technologies and Expression Analysis (LTEA) Assay for Lipase C (LIPC) using HepaRG (AID 2283514)
How it was run: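 Differentiated human HepaRG cells in serum-free induction medium were exposed in duplicate for 48 h to eight concentrations (top 100 uM, half-log steps, 0.5% DMSO). LIPC mRNA was quantified by TaqMan qRT-PCR, normalized to ACTB, GAPDH and POLR2A, with bidirectional fitting versus DMSO.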

[17] = read-out: Lipoprotein lipase (LPL), LPL (gene 4023); assay: LTEA_HepaRG_LPL: Life Technologies and Expression Analysis (LTEA) Assay for Lipoprotein lipase (LPL) using HepaRG (AID 2283515)
How it was run: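 Differentiated human HepaRG cells in serum-free induction medium were exposed in duplicate for 48 h to eight half-log concentrations (top 100 uM) in 0.5% DMSO. LPL mRNA was quantified by TaqMan qRT-PCR, normalized to ACTB, GAPDH and POLR2A.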

[18] = read-out: Heat shock 70 kDa protein 1 (HSPA1A), gene 3303; assay: LTEA_HepaRG_HSPA1A: Life Technologies and Expression Analysis (LTEA) Assay for Heat shock 70 kDa protein 1 (HSPA1A) using HepaRG (AID 2283502)
How it was run: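 Readout is HSPA1A transcript level by microfluidic qRT-PCR, normalized to three housekeeping genes and analysed for gain or loss of signal relative to 0.5% DMSO. Human HepaRG cultures received test chemicals for 48 h at up to 100 uM.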

Measured: AC50

Hypoxia-inducible factor 1-alpha (Homo sapiens), sequence (Q16665 whole entry, looked up): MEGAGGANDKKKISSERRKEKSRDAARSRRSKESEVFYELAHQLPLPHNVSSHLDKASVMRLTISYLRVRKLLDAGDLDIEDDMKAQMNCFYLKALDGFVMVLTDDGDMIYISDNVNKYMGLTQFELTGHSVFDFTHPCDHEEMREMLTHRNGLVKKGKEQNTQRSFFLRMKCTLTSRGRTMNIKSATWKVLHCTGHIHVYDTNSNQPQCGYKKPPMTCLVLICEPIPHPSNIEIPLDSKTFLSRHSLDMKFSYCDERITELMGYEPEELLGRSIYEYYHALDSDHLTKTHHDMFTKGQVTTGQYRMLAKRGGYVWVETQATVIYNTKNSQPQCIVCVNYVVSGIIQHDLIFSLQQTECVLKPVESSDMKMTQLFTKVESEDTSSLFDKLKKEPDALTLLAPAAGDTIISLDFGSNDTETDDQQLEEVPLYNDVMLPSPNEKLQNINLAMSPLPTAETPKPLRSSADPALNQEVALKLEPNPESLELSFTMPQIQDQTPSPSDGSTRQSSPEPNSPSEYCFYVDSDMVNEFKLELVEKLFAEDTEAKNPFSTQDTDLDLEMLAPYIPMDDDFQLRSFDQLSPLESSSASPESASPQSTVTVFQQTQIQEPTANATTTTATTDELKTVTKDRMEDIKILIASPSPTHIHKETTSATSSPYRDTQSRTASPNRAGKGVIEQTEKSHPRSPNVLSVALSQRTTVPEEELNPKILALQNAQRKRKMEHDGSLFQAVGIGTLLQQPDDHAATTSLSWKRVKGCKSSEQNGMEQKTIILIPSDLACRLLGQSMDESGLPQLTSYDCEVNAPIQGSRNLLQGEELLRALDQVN

Cc1cc(O)ccc1Cl
inactive: [1] | [2] | [3] | [4] | [5] | [6] | [7] | HGF (gene 3082) | [8] | [9] | [10] | [11] | [12] | [13] | [14] | [15] | [16] | [17]

Cc1cccc([N+](=O)[O-])c1
inactive: [2] | [3] | [4] | [5] | [18] | [6] | [7] | HGF (gene 3082) | [9] | [10] | [11] | [12] | [13] | [14] | [15] | [16] | [17]

C=CC(=O)NCNC(=O)C=C
active: [6] 15.6 µM | [11] 50 µM
inactive: [1] | [2] | [3] | [4] | [5] | [7] | HGF (gene 3082) | [9] | [10] | [12] | [13] | [14] | [15] | [17]

Oc1c(Cl)c(Cl)c(Cl)c(Cl)c1Cl
inactive: HGF (gene 3082) | [9] | [15]
active: [1] 3.88 µM | [2] 1.97 µM | [3] 12.6 µM | [4] 2.1 µM | [5] 4.88 µM | [6] 5.16 µM | [10] 7.05 µM | [12] 5.66 µM | [13] 34.5 µM | [14] 6.33 µM | [17] 5.08 µM

Nn1cnnc1
inactive: [1] | [2] | [3] | [4] | [5] | [6] | [7] | HGF (gene 3082) | [8] | [9] | [10] | [11] | [12] | [13] | [14] | [15] | [16] | [17]

NS(=O)(=O)C(F)(F)C(F)(F)C(F)(F)C(F)(F)C(F)(F)C(F)(F)C(F)(F)C(F)(F)F
active: [1] 8.86 µM | [2] 5.02 µM | [3] 50 µM | [4] 0.993 µM | [6] 11.4 µM | [7] 12.8 µM | HGF (gene 3082) 12.9 µM | [10] 21.6 µM | [11] 38.9 µM | [12] 30.2 µM | [14] 23.4 µM | [15] 37.2 µM | [16] 15.8 µM | [17] 70.8 µM
inactive: [5] | [9] | [13]

Cc1cc2c3c(c1)C(c1ccccc1)=N[C@@H](NC(=O)c1ccncc1)C(=O)N3CC2
active: [1] 50 µM | [8] 39.3 µM | [15] 50 µM | [17] 21.1 µM
inactive: [2] | [3] | [4] | [5] | [6] | HGF (gene 3082) | [9] | [10] | [11] | [12] | [13] | [14]

From PubChem BioAssay (EPA / NIEHS)
